# Bioassay records from PubChem.
# Ecoli rRNA inh: inhibitors of bacterial rRNA selective over humanized ribosomes; AID 720706; E. coli WT GFP vs humanized-ribosome RFP mutants, fluorescence, 24 h; active compounds read low; DMSO median 0, no signal -100; 350,000 tested, 1.6% active; GFP signal change (wild-type ribosome), % (concentration not given with the values);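 active means significant combined selectivity score with lowered wild-type GFP, culture density cut under 30%, mutant RFP and density less affected; inactive means any of these conditions unmet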
# FGF22 binding: FGF22 (human) thermal shift binding; Q9HCT0; recombinant FGF22 thermal shift, SYPRO orange fluorescence; percent of sucrose octasulfate shift, DMSO zero; activity (Tm shift, normalised), % at 9.99 µM; 340,000 tested, 1.5% active; AID 651658;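 active means mean Tm shift, scaled 0 neutral to 100 positive control, at about 1.3% or above, every replicate too, limit read from the data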
# ADAM10 inh: inhibits human ADAM10. O14672. recombinant ADAM10, EDANS/DABCYL FRET peptide cleavage, 3 h. inhibition, % at 7 µM. 370,000 tested, 0.62% active. AID 720582;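 active means inhibition above a per-campaign cutoff equal to the mean of compounds falling between control-based bounds plus 3 SD, cut at about 20% in these data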;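 further: 0% = DMSO wells while the 100% control is not disclosed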
# ADAM17 inh: ADAM17 inhibition, QFRET primary screen; recombinant ADAM17, EDANS/DABCYL FRET peptide cleavage; inhibition, % at 6.95 µM; 370,000 tested, 0.83% active; AID 720648;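 active means inhibition above the mean of compounds lying between control limits plus 3 SD, set per campaign, cut at about 8.5% in these data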;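 further: 0% = DMSO-only wells as the low control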
# proKLK7 act: activators of human kallikrein-7 zymogen; purified proKLK7, EDANS-DABCYL substrate fluorescence; 100% is mature enzyme control, 0% vehicle; AID 652039; activation, % at 7 µM; P49862; 370,000 tested, 0.9% active;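 active means activation above the mean of all tested compounds plus 3 SD, computed per campaign excluding outliers beyond control limits, cut at about 13% in these data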
# Active calls of the source: *; i = inactive; nt = no result given. Most compounds without a hit are left out; they make up all but 3.8% or so of the library.
SMILES,Ecoli rRNA inh,FGF22 binding,ADAM10 inh,ADAM17 inh,proKLK7 act
O=S1(=O)CCOC[C@H](Cc2ccccc2)N1Cc1ccccc1,-24,0,8,3,0
COc1ccc(CC(=O)NC(=S)Nc2ccc(S(N)(=O)=O)cc2)cc1,-4,0,-11,-2,0
O=C(COc1cccc2cccnc12)N/N=C/c1cccn1-c1ccc(F)cc1,-41*,0,-7,-3,-1
O=c1c(Cc2ccccc2)c(O)c2cccc3c4c(n1c23)CCCC4,-19*,0,-129,-33,-1
Cc1ccc(CSc2ncnc3ccccc23)cc1,-33*,0,-10,-1,0
Cc1ccc(Cl)cc1N1CCN(Cc2cc(=O)n3ccsc3n2)CC1,-29*,0,-31,-14,0
CNC(=O)C[C@@H]1CC[C@H]2[C@@H](COc3ccc(NC(=O)Nc4cccc(F)c4)cc3C(=O)N2C)O1,2,0,nt,nt,nt
COCCCNC(=S)N/N=C/c1ccc2ccccc2c1,-32*,0,4,1,0
O=C(Nc1cc(F)cc(F)c1)c1ccc(NCCc2ccccc2)c([N+](=O)[O-])c1,nt,nt,-6,-3,0
CCN(C(=O)COC(=O)c1cc(-c2cccs2)nc2ccccc12)C1CCS(=O)(=O)C1 (centres undefined),-23*,0,i,-385,-65
CCOC(=O)N1CCN(C(=O)c2ccc3c(c2)N(Cc2cc(C)ccc2C)C(=O)c2ccccc2S3=O)CC1 (centres undefined),-20*,0,-6,-2,0
Cc1[nH]c2ccccc2c1/C=N/NC(=O)c1cccc([N+](=O)[O-])c1,0,nt,-1,-3,0
O=C1CCCCC1Sc1nnc(-c2ccc3c(c2)OCO3)o1 (centres undefined),-17,43*,-4,2,0
CCCC(=O)Nc1ccc2c(c1)C(=O)N(C)C[C@@H](OC)[C@H](C)CN(C(=O)Cc1ccccn1)[C@H](C)CO2,2,nt,nt,nt,nt
COc1ccc(-c2ccnc3nc(-n4cccc4)nn23)cc1,nt,nt,-324,-97,-2
CC(NC1CCCCC1)C(=O)NN=C(c1ccccc1)c1ccccc1 (centres undefined),-25*,0,-1,2,0
COc1ccc(C#Cc2ccc3c(c2)[C@H]2[C@H](CCN2Cc2ccncc2)[C@@H](CO)N3)cc1,5,nt,nt,nt,nt
O=C(COc1ccccc1Cl)Nc1ccccc1C(=O)Nc1cccc(C(=O)O)c1,-29*,0,0,-1,0
COc1cccc(C(=O)/C=C/Nc2ccc(S(=O)(=O)Nc3ncccn3)cc2)c1,10,0,-7,1,0
O=C(N/N=C/c1ccc(O)cc1O)C(=O)N/N=C/c1ccc(O)cc1O,-24*,0,-12,-3,-2
COc1ccc2c3c(n(C)c2c1)[C@H](CO)NCC31CN(S(=O)(=O)c2ccc(C)cc2)C1,-6,nt,nt,nt,nt
O=C(N/N=C/c1cccc(O)c1)c1ccc2c(c1)OCCO2,-21*,0,4,2,0
Cc1ccc(S(=O)(=O)N2CCOCC2)cc1NC(=O)c1cc2c(s1)CCC2,nt,nt,12,2,1
O=C1CCC(=O)N1N1C(=O)C2C3c4ccccc4C(c4ccccc43)C2C1=O (centres undefined),9,43*,4,0,0
CCCC#Cc1cnc2c(c1)C(=O)N([C@H](C)CO)C[C@H](C)[C@H](CN(C)Cc1ccc3c(c1)OCO3)O2,2,nt,nt,nt,nt
SMILES,Ecoli rRNA inh,FGF22 binding,ADAM10 inh,ADAM17 inh,proKLK7 act
Cn1c(=O)c2cc(NC(=O)NCc3ccc(Cl)cc3Cl)ccc2n1Cc1ccc(F)cc1,3,45*,i,-206,-4
O=C(c1ccccc1)N1CC(=O)N2[C@H](CO)[C@@H](c3ccc(C#CCC4CCCC4)cc3)[C@H]2C1,-20,nt,nt,nt,nt
COc1ccc(S(=O)(=O)NNC(=O)C(=O)NNc2ccccn2)cc1,-31*,0,5,-2,1
CO[C@H](CN(C)C(=O)c1ccccc1F)[C@@H](C)CN([C@@H](C)CO)S(=O)(=O)c1ccccc1,-3,0,nt,nt,nt
CC(C)Cn1c(N)c(C(=O)COC(=O)c2ccc(O)cc2)c(=O)n(C)c1=O,-21,0,1,2,0
O=[N+]([O-])c1ccc(NS(=O)(=O)c2ccc(Cl)c(Cl)c2)cc1,-53,1,2,2,0
CC(C)NC(=O)Nc1ccc2c(c1)C(=O)N([C@H](C)CO)C[C@@H](C)[C@@H](CN(C)CC1CCCCC1)OCCCC[C@H](C)O2,4,0,nt,nt,nt
CCNC(=O)C[C@@H]1CC[C@@H]2[C@H](COc3ccc(NC(=O)c4ccccc4Cl)cc3C(=O)N2C)O1,0,0,nt,nt,nt
